Screening data: PubChem BioAssay, National Center for Advancing Translational Sciences (NCATS)
Compounds with a hit are over-represented: about 7.5% of the library has one in this group of screens.
ELG1 genotoxic: induces genotoxicity in HEK293T cells with luciferase-tagged ELG1 | HEK293T ELG1-luciferase reporter, luminescence, 16 h | Potency, µM (highest dose often 46 µM), inactives show at the highest dose activity change, positive = activation, most hits filed as activators | 330,000 compounds, 1.3% hits; further: % of control where 0% means no effect; nearly all actives have a fitted effect of over 60% in size
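16 hr compound incubation (37 °C, 5% CO2) of HEK293T cells carrying luciferase-tagged ELG1; luciferase then measured by ONE-Glo luminescence after 30 min at RT.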
FLuc modulator: counter-screen for miR-21 project: firefly luciferase inhibitors or activators; P08659; purified FLuc, Km substrates, luminescence inhibition; Potency, µM (titrated, usually from 57.5 µM), inactives show at the top dose activity change, negative = inhibition, hits mostly inhibitors; 360,000 compounds, 6.9% hits; AID 588342;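 further: plate controls were vehicle for no effect and reference inhibitor for full effect; nearly all actives have a fitted effect of over 55% in size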
Target sequence (P08659 whole entry, looked up): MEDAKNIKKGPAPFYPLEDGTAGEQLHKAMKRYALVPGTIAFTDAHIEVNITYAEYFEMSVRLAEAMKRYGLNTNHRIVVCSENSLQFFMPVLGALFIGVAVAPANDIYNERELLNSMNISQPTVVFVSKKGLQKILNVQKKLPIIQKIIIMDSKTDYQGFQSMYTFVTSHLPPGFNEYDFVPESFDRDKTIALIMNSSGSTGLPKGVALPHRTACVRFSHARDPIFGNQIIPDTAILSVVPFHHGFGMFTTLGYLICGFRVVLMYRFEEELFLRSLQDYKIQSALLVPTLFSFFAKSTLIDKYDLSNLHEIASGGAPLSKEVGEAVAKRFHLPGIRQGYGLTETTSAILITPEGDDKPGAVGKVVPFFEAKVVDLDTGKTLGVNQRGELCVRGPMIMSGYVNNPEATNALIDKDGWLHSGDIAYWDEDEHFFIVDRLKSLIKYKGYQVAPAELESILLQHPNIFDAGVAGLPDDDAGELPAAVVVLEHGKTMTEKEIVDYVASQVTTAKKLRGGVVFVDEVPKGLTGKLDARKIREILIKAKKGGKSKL
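Purified P. pyralis luciferase, 10 nM final, with Km-level 10 uM D-luciferin and 10 uM ATP in 50 mM Tris acetate pH 7.5, 10 mM Mg acetate, 0.01% Tween-20, 0.05% BSA; 6-point qHTS titration about 60 µM downward; luminescence read.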
NPC1 prom act: activators of NPC1 promoter; 320,000 compounds, 2.4% hits; Huh7 NPC1 promoter luciferase reporter, 24 h; AID 485313; Potency, µM (highest dose often 9.22 µM), inactives show at the highest dose activation, most hits filed as activators; further: % of control where 0% means no effect; nearly all actives have a fitted effect of over 60% in size
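Luciferase expression driven by the NPC1 promoter was measured in stably transfected Huh7 cells after a 24 h compound incubation, using a luciferase reagent and a luminescence read.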
SMN2 splice up: SMN2 splice variant enhancement; HEK293 SMN2-luciferase splicing reporter, luminescence, 30-36 h; AID 1458; Potency, µM (series often up to 46.1 µM), inactives show at the highest dose activity change, positive = activation, usual class: activators; 210,000 compounds, 2.8% hits; further: % of control where 0% means no effect; nearly all actives have a fitted effect of over 55% in size
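HEK293 cells carry an SMN2 […]–luciferase reporter in which exon 7 inclusion puts luciferase in frame. Cells were plated 10-12 h before compound addition, then incubated 30-36 h at 37C. ONE-Glo luminescence was read; sodium butyrate at 4.5 mM final served as control.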
Rab9 promoter act: activators of Rab9 promoter. 320,000 compounds, 2.8% hits. Potency, µM (doses to about 9.22 µM), without a hit: at the highest dose activation, negative = inhibition, hits mostly activators. Huh7 Rab9 promoter-luciferase reporter, luminescence, 24 h; further: % of control where 0% means no effect; nearly all actives have a fitted effect of over 60% in size
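Huh7 cells stably carrying a Rab9 promoter-luciferase reporter, 1500 cells per well in OP-MEM I with 10% FBS, treated with compound 24 hours at 37C. Luciferase activity read by luminescence after 10 minutes with Amplite reagent.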
KinaseGlo FLuc: blocks Kinase-Glo luciferase, a counter-screen artifact | Kinase-Glo luciferase, ATP luminescence, 8 min | Potency, µM (series often up to 38.3 µM), inactives show at the highest dose activity change, negative = inhibition, most hits filed as inhibitors | 200,000 compounds, 0.28% hits | AID 1379; further: on the % scale 0 is the no-effect control and ±100 the full control effect; nearly all actives have a fitted effect of over 60% in size
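Substrate mix (final 50 mM imidazole pH 7.2, 50 mM KCl, 7 mM MgCl2, 10 uM ATP, 0.01% Tween 20, 0.05% BSA) plus pin-tool compound, then Kinase-Glo detection mix; 8 min ambient, luminescence read.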
Starred values were filed as active, the others as inactive; ? = inconclusive; nt = no result given; [ ] = another dose, or the depositor's remark. The call rests on the fitted dose curve; in most records, active means well fitted curve in the direction sought with a large enough effect; inconclusive means small, poorly fitted or top-dose-only effect, or another doubt; inactive means no such curve, though single readings can be large; an effect the other way counts as inactive or inconclusive. Potency means the concentration at half of the fitted maximal effect.

SMILES	ELG1 genotoxic	FLuc modulator	NPC1 prom act	SMN2 splice up	Rab9 promoter act	KinaseGlo FLuc
CC(=O)c1c(C(C)=O)c(C)n(NC(=O)c2ccncc2)c1C	3%	5%	-1%	25µM*	-2%	2%
COc1ccc(OC(=O)c2cn(-c3cccc(OC)c3)c(=O)c3ccccc23)cc1	nt	-1%	nt	nt	nt	nt
Oc1ccc(-c2nnc(SCC3CCCCC3)o2)cc1	?	15µM*	3.2µM*	?	2.8µM*	12%
O=C1c2ccccc2NC(c2ccc3c(c2)OCCO3)N1c1ccc2c(c1)OCCO2 (configuration not stated)	2.1µM*	11µM*	1µM*	3.5µM*	1.6µM*	-5%
Cc1nc(/C(N)=N/OC(=O)c2ccccc2Cl)c(C(F)(F)F)o1	?	11µM*	?	nt	?	nt
C=C(CCC(=O)c1ccccc1)C(=O)c1ccccc1	-16%	17µM*	-4%	-20%	-8%	-1%
O=C(Nc1cccc(-c2nnc(-c3ccccc3)o2)c1)c1ccco1	1%	3%	-8%	-12%	-1%	-3%
Cc1cc(C)nc(NC(=O)c2cccc(Br)c2)n1	2%	8%	0%	nt	4%	nt
CCc1ccccc1N(C)C(=O)Nc1cn(CC(C)C)c(=O)c2ccccc12	nt	-1%	nt	nt	nt	nt
CCN(CC)c1ccc(/C=N/NC(=O)c2ccoc2C)cc1	0.73µM*	1.1µM*	0.5µM*	nt	?	nt
CC/C(=N\NC(=O)c1c[nH]c2ccccc12)c1cccs1	?	5.4µM*	2.8µM*	18µM*	2.8µM*	-5%
O=C(/C=C/c1ccco1)Nc1scc(-c2ccccc2)c1C(=O)O	?	4.8µM*	0.45µM*	nt	0.5µM*	nt
CCOc1ccc(S(=O)(=O)NCC(c2ccco2)S(=O)(=O)c2ccc(C)cc2)cc1 (configuration not stated)	nt	1%	nt	nt	nt	nt
Cc1nc(N2C(=O)c3oc4ccccc4c(=O)c3C2c2ccccc2F)sc1C (configuration not stated)	nt	0%	nt	3%	nt	nt
COc1ccc2c(c1)CC/C(=C/c1cc(OC)c(OC)c(OC)c1)C2=O	-12%	-16%	4%	-58%	1%	3%
Cc1nn2c(-c3ccc(F)cc3)ccnc2c1Br	1%	0%	-7%	nt	-5%	nt
Cc1cc(NC(=O)c2ccc(Br)o2)ccc1NC(=O)c1ccco1	?	?	9%	nt	17%	nt
C=CCn1c(-c2ccc(OC)cc2)nc2ccccc21	0%	13µM*	16%	?	30%	-24%
Cc1c(C(=O)NC2CCOC2)oc2c(F)cccc12 (configuration not stated)	18%[9.26 µM]	11µM*	2.2µM*	nt	2.5µM*	nt
Cc1cc(C)cc(NC(=O)N2CCC(N3CCCCC3)CC2)c1	nt	-1%	nt	22%	nt	nt
Cc1ccc(NC(=O)c2cc(F)c(F)cc2Cl)nc1	?	8.5µM*	1.8µM*	nt	0.89µM*	-8%
COc1ccc(NC(=O)CN(c2cc(C)cc(C)c2)S(=O)(=O)c2c(C)noc2C)cc1Cl	nt	-5%	nt	4%	nt	nt
CCOC(=O)c1cccc(NC(=O)/C=C/c2ccc([N+](=O)[O-])cc2)c1	2%	2.7µM*	3%	-56%	8%	1%
c1ccn2c(c1)nc1c2nc2ccccn21	?	17µM*	?	24%	21%	1%
Cc1cc(OC(=O)c2ccccc2Br)cc(=O)n1C	-5%	21µM*	3%	-1%	-2%	-7%
Cc1cc(C2=NNC(=NCCc3ccccc3)SC2)c(C)n1CC1CCCO1 (configuration not stated)	8%	15µM*	30%	-37%	?	-9%
CN(C)c1ccc(/C=N/NC(=O)COc2ccccc2)cc1	7%	19µM*	9%	15%	20%	-1%
Cc1ccc(-c2csc(NC(=O)c3ccc(C)o3)n2)cc1	0%	?	-1%	-4%	-2%	-4%
CCOC(=O)C1CCN(C(=O)c2ccc(NC(=O)c3nsc4ccccc34)cc2)CC1	nt	15µM*	nt	nt	nt	nt
